For 15 compounds, outcome and AC50 results are on record in PubChem BioAssay (EPA / NIEHS).

The source made the active and inactive calls. The calls were made as follows: active = hit-call score of the fitted dose curve at least 0.9, where 1 is the maximum; inactive = score below 0.9.

This assay can be described thus: CCTE_Shafer_MEA_dev_inter_network_spike_interval_mean: CCTE's Neural Network Formation Assay for Mean Inter-network Spike Interval, Shafer Lab (AID 2284047).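 As to AC50: potency for a decrease in mean inter-network spike interval below DMSO.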 How it is done:
CCTE_Shafer_MEA_dev assay is conducted using Axion Biosystems 48 well microelectrode array (MEA) plates and Maestro recording system. Each well of the MEA plate contains a grid of 16 microelectrodes embedded in the culture surface. Electrically active cells, such as neurons, can be cultured over the electrodes, and electrical activity in these cells can be recorded extracellularly. The spontaneous firing of neurons is captured from each electrode on a microsecond timescale providing both temporally and spatially precise data. […] The CCTE_Shafer_MEA_dev assay uses primary cultures of rat cortical neurons. Recordings are made on days post-plating 5, 7, 9 and 12. As these cultures mature over time, neural networks develop functional activity and form cohesive networks in which electrical activity can be highly coordinated. CCTE_Shafer_MEA_dev_inter_network_spike_interval_mean is 1 of 19 assay components of the CCTE_Shafer_MEA_dev assay. It measures the average time interval between network spikes (temporally-clustered groups of actional potential firing across multiple electrodes) as the average time between peaks of consecutive network spikes during a recording in a microelectrode array (MEA) using Axion Biosystems Maestro 768 channel amplifier with the AxIS adaptive spike detector. To collapse across multiple recordings made on days post-plating 5, 7, 9 and 12, the trapezoidal area-under-the-curve of the component is calculated.Data from the assay component CCTE_Shafer_MEA_dev_inter_network_spike_interval_mean was analyzed into 1 assay endpoint. This assay endpoint, CCTE_Shafer_MEA_dev_inter_network_spike_interval_mean, was analyzed in the negative analysis fitting direction relative to DMSO as the negative control and baseline of activity. Using a type of functional reporter, gain or loss-of-signal activity can be used to understand electrical activity.
On the day prior to culture, each well was coated thoroughly with 150 uL of 0.05% polyethyleneimine (PEI, Sigma Cat P3143) in 50 mM HEPES (Sigma Cat H7523) at a pH of 8. The plate was incubated at 37C for one hour. PEI was rinsed out with 500 uL of sterile water three times. Plates were stored at 4C until the day of culture. This culture was plated at a seeding density of 1.5 x 10^5 cells/well on a 48-well MEA plate, prepared as described above. Cells were administered via a 25 uL media/laminin ([…]; Sigma Cat L2020-1MG) drop directly onto the microelectrode array, as adding the cells with the laminin results in better attachment than pre-coating with laminin. After 2 hours, an additional 475 uL of cortical media was added and the cells returned to the incubator. Exposure starts at day 0 of plating and is continued over twelve days of network development until the experiment is terminated. Cells are fed with fresh medium on DIV 5 and 9, following the recordings on those days. The entire volume of media in the well is exchanged and any vehicle or compound treatment is renewed. Complete details are found in OP-NHEERL/ISTD/SBB/TJS/2015-03-r0 (available on request, email shafer.tim@epa.gov). Measurement of the electrical activity is non-invasive, and recordings can be made from the same plate over multiple different days of the culture. In cortical neurons, this allows for the measurement of extracellular action potentials over the period during which networks form in the MEA plate.
`CC(C)N(C(=O)COc1nnc(C(F)(F)F)s1)c1ccc(F)cc1`: the outcome was inactive. In the case of `ClC1C(Cl)C(Cl)C(Cl)C(Cl)C1Cl` (stereo not given), the outcome was inactive. Same read-out and setting: the same measure for `O=S1OCC2C(CO1)C1(Cl)C(Cl)=C(Cl)C2(Cl)C1(Cl)Cl` (stereo not given): “inactive”; for `Oc1cc(Cl)ccc1Oc1ccc(Cl)cc1Cl`: “inactive”. As to `O=C(O)C(F)(F)C(F)(F)C(F)(F)C(F)(F)C(F)(F)C(F)(F)C(F)(F)F`, the compound was called inactive.

Regarding `CC1(c2ccc(Oc3ccccc3)cc2)OC(=O)N(Nc2ccccc2)C1=O` (stereo not given), the AC50 (in general, the concentration at which the activity in the assay is half-maximal) was 3.1 µM (active). `CNC(=O)CSP(=S)(OC)OC`: the compound was classed as inactive. For `O=C(O)COc1ccc(Cl)cc1Cl`, the outcome was inactive. Still for that read-out and setting: the same measure for `COP(=O)(OC)OC=C(Cl)Cl`: “inactive”. Consider `CC1(C)C(C=C(Cl)Cl)C1C(=O)OC(C#N)c1ccc(F)c(Oc2ccccc2)c1` (stereo not given), for which the outcome was inactive. Consider `CC[C@H](C)[C@H]1O[C@]2(C=C[C@@H]1C)C[C@@H]1C[C@@H](C/C=C(\C)[C@@H](O[C@H]3C[C@H](OC)[C@@H](O[C@H]4C[C@H](OC)[C@@H](O)[C@H](C)O4)[C@H](C)O3)[C@@H](C)/C=C/C=C3\CO[C@@H]4[C@H](O)C(C)=C[C@@H](C(=O)O1)[C@]34O)O2` (tested in a mixture with another compound), for which the compound was classed as inactive. Same read-out and setting: the same measure for `COP(=S)(OC)Oc1ccc([N+](=O)[O-])cc1`: “inactive”; for `O=S(=O)(O)C(F)(F)C(F)(F)C(F)(F)C(F)(F)C(F)(F)C(F)(F)C(F)(F)C(F)(F)F`: “inactive”. Same read-out and setting: for `O=[N+]([O-])/N=C1\NCCN1Cc1ccc(Cl)nc1` the value was “inactive”; for `CCC(C)(C)C(=O)OC1=C(c2ccc(Cl)cc2Cl)C(=O)OC12CCCCC2`, “inactive”.
